Screens deposited in PubChem by several laboratories.
Rows were chosen to be rich in hits. Some 3.1% of all compounds tested hit in one or more screens of this group.
TRPM1 prom inh – inhibitors of MITF-driven TRPM1 promoter in melanoma cells; inhibition, % at 12.5 µM; hit rate 0.83% among 330,000; AID 488899; SK-MEL-5 TRPM1 promoter luciferase, 24 h;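 active = mean inhibition across replicates of 60% or more, whatever share of single replicates reaches that level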
HIF-2a block – HIF-2a inhibition; 786-0 RCC cells HIF-2a reporter, luciferase luminescence, overnight; inhibition, % at 18.8 µM; hit rate 0.72% among 360,000; AID 624352;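 active = inhibition of the luminescence signal of 40% or more relative to plate controls, in a single-dose primary screen at 18.75 µM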
ABHD5 PLIN5 PPI – ABHD5-PLIN5 protein interaction inhibition | inhibition, % at 4 µM | Q00G26+Q8WTS1 | hit rate 0.78% among 360,000 | Split G. princeps luciferase complementation, luminescence, 4 h | AID 602281;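 active = inhibition above the mean inhibition across every tested compound plus 3 SD, cut at about 22% in these data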
Target sequence (Q00G26 whole entry, looked up): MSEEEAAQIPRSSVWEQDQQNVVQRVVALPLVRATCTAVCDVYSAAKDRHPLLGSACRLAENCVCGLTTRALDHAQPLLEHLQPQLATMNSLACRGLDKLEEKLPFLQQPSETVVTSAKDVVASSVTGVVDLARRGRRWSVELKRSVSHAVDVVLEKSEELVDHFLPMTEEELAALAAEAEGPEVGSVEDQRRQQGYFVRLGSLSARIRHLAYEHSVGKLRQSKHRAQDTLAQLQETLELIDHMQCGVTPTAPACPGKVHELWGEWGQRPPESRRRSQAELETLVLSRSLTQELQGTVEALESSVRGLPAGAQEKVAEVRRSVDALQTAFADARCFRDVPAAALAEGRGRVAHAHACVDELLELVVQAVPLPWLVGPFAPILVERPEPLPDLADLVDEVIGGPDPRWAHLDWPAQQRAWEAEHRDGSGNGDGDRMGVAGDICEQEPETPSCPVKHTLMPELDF
Target sequence (Q8WTS1 whole entry, looked up): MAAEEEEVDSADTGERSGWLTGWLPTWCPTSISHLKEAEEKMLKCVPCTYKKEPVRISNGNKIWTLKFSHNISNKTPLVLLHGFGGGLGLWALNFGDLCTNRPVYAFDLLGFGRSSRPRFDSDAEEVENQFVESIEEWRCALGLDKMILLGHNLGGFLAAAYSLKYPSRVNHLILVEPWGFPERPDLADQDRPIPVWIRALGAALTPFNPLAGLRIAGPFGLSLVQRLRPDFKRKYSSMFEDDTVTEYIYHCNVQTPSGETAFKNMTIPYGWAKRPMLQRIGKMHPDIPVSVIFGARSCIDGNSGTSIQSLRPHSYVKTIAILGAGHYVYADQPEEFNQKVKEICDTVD
KKLEB cytotox – CF airway cell cytotoxicity counter-screen; KKLEB CF airway cells viability, ATPlite luminescence, overnight; hits give low values; cells stimulated with P. aeruginosa culture filtrate; activity change (cytotoxicity), % at 5 µM; hit rate 0.36% among 360,000;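 active = corrected activity change at or below -50% at 5 µM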
CF NFkB block – blocks PAF-induced NF-kB reporter in cystic fibrosis cells; hit rate 0.86% among 360,000; inhibition, % at 5 µM; KKLEB NF-kB-GFP reporter, GFP fluorescence overnight;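 active = at least 50% inhibition at 5 µM, scaled per plate between neutral and stimulator controls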;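 note: PAF is a Pseudomonas aeruginosa culture filtrate used as stimulus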
Peg3 prom inh – reduces Peg3 promoter-driven luciferase expression in HeLa. hit rate 1.7% among 360,000. inhibition, % at 20 µM. HeLa PEG-Prom luciferase reporter, luminescence, overnight;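 active = inhibition of at least 50% at 20 µM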
Hits are given with their value; . = inactive; / = no result given.

SMILES	TRPM1 prom inh	HIF-2a block	ABHD5 PLIN5 PPI	KKLEB cytotox	CF NFkB block	Peg3 prom inh
CC(Oc1ccccc1)C(=O)N=C1SC2CS(=O)(=O)CC2N1CCc1ccccc1 (centres undefined)	.	.	.	.	.	.
Cc1ccc(-c2nnc(SCC(=O)N/N=C/c3ccc(C)s3)n2-c2ccccc2)cc1	.	.	.	.	.	65
CC(C)(C)OC(=O)NCCCC[C@H](NC(=O)c1[nH]cnc1C(=O)Nc1ccc(Cl)cc1)C(=O)OC(C)(C)C	.	.	.	.	.	63
CCCCN(CCCC)c1nc(-c2ccncc2)nc2ccccc12	.	.	.	.	.	52
Cc1cc(C)cc(-n2c3nc4ccccc4nc3c3c(=O)n(Cc4ccco4)cnc32)c1	.	.	60	.	.	.
CC(C)(Oc1ccc(Cl)cc1)C(=O)NCc1n[nH]c(=O)c2ccccc12	.	.	.	.	.	.
NC(=S)NN=C1c2ccccc2-c2c(F)c(F)c(F)c(F)c21	.	.	.	.	.	96
COc1ccc(CNC(=O)c2c(C)oc3c2C(=O)c2ccccc2C3=O)cc1	104	73	.	-82	90	102
CC1Cc2ccccc2N1C(=O)c1cc2sccc2n1Cc1ccc(F)cc1 (centres undefined)	.	.	.	.	.	54.0
CCCC(=O)NC(c1cccs1)c1cc([N+](=O)[O-])c2cccnc2c1O (centres undefined)	.	.	.	.	.	54.3
CN1CCN(CCCN2c3ccccc3Sc3ccc(Cl)cc32)CC1	.	.	.	.	.	62.8
OCC1(Cc2cccc(C(F)(F)F)c2)CCN(Cc2cc(F)cc(F)c2)CC1	.	.	.	.	.	.
Cc1cccc(Nc2nc(Cl)ncc2F)c1C	.	.	.	.	.	.
NC(Cc1ccc(C(F)(F)F)cc1)c1csc(Nc2ccccn2)n1 (centres undefined)	/	.	.	.	.	105
OCC(O)C(O)C(O)c1cnn(-c2ccccc2)n1 (centres undefined)	.	.	.	.	.	.
CCOc1ccc(C(=O)Nc2cc(-c3nc4ccccc4[nH]3)ccc2C)cc1[N+](=O)[O-]	.	.	.	.	.	.
CN(C)c1ccc(CNCCC(Cc2ccccc2)c2ccco2)cc1 (centres undefined)	.	.	.	.	.	50
CC(=O)c1ccc(N2CCN(C(=O)CNS(=O)(=O)c3ccc4c(c3)OCCCO4)CC2)c(F)c1	.	.	.	.	.	.
CCCCCCN1CCN(C2CN(Cc3cn(CCCC(=O)OC)nn3)S(=O)(=O)C2)CC1 (centres undefined)	/	.	.	/	/	/
COc1ccc(NC(=O)c2ccc(-c3ccc([N+](=O)[O-])cc3)o2)cc1	.	.	.	.	.	.
CN(C)CCCN(C(=O)COc1ccccc1)c1nc2ccc(F)cc2s1	.	.	.	.	.	.
O=C(COc1cccc(NC(=O)c2cccc([N+](=O)[O-])c2)c1)c1ccc(Br)cc1	.	.	.	.	.	50
CN(C1=C(N2CCOCC2)C(=O)c2ccccc2C1=O)c1ccccc1	.	.	.	.	.	.
CCOC(=O)/C(=C\c1ccc(OC(F)F)cc1)C1=Nn2c(nnc2-c2ccc(Cl)cc2)SC1	99	97	.	-90	88	103
COc1ccc(CCN=Cc2c(C)[nH]n(-c3ccc([N+](=O)[O-])cc3)c2=O)cc1OC	.	.	.	.	.	.
SMILES	TRPM1 prom inh	HIF-2a block	ABHD5 PLIN5 PPI	KKLEB cytotox	CF NFkB block	Peg3 prom inh
Cc1cc2ncn(/N=C/c3ccc([N+](=O)[O-])s3)c2cc1C	.	.	.	.	.	73.3
Cc1ccc2c(c1)N(CC(=O)NCCCN1CC(C)CC(C)C1)C(=O)c1cccnc1O2 (centres undefined)	.	.	.	.	.	.
CN(C)CCNC(=O)c1cccc(-c2cnc3c(NC=O)cc(-c4ccccc4F)cn23)c1	/	.	.	.	.	96
C=C(C)Cn1c2ccc(NC(=O)NCc3ccccc3)cc2c(=O)n1C	/	.	.	.	.	.
O=C(Nc1nnc([C@@H]2C[C@H](O)[C@@H](CO)O2)s1)Nc1ccc(F)cc1F	/	.	.	.	.	.
COc1ccc(C(C(=O)NC2CCCC2)N(C(=O)c2snc(-c3ccc(F)cc3)c2N)c2cccc(F)c2)cc1 (centres undefined)	.	.	.	.	.	50.6
NC(Cc1ccc(Cl)cc1)c1csc(Nc2ccc(-c3ccccc3)nn2)n1 (centres undefined)	/	.	.	.	.	99
NC(=O)c1sc2nc3c(c(-c4ccco4)c2c1N)CCC3	.	.	.	.	76	.
CCOc1ccc(C2(C)CC(=O)N(C)C2=O)cc1 (centres undefined)	.	.	.	.	.	.
O=C(NC1CCCC1)C(c1ccccn1)N(C(=O)c1csnn1)c1ccccc1F (centres undefined)	.	.	.	.	.	.
O=C(Nc1ccc(Cl)cn1)c1ccc2nccnc2c1	.	.	.	.	.	.
Nc1cc2nc3ccccc3oc-2cc1=O	88.3	.	.	.	53.2	.
COc1ccccc1C(=O)NNC(=S)NC(=O)c1sc2ccccc2c1Cl	.	.	.	-56	.	.
COc1cc(NS(=O)(=O)c2ccc(C)cc2)c2ncccc2c1	74	.	.	.	.	68
CC(C)(C)OC(=O)[C@H](Cc1ccccc1)NC(=O)c1nc[nH]c1C(=O)N[C@@H](CCCCN)C(=O)OC(C)(C)C	.	.	.	.	.	103
COc1ccc(OCC(O)CNC(=O)/C=C/c2cccc([N+](=O)[O-])c2)cc1 (centres undefined)	.	.	.	.	.	.
Cc1c(-n2c(=O)n(Cc3ccccc3)c(=O)c3[nH]cnc32)cccc1S(C)=O (centres undefined)	.	.	.	.	.	.
CCCCCCCn1c2c(c(=N)c3c1CCC3)CCCC2	68	.	.	.	.	.
OCCN1CCN(CCCN2c3ccccc3Sc3ccc(C(F)(F)F)cc32)CC1	.	.	.	.	.	61.0
O=C1c2ccccc2-c2nnc(-c3ccccc3)cc21	.	.	.	.	.	.
COc1cc(C(=O)c2nccc3cc(OC)c(OC)cc23)c([N+](=O)[O-])cc1OC	.	.	.	.	85.5	.
CC(C)OC(=O)c1ccc(N2CCN(c3ccccc3F)CC2)nc1	.	.	.	.	.	.
O=C(O)C1=C[C@H](c2coc3ccccc3c2=O)C[C@H](OCCCCO)O1	.	.	.	.	.	.
CCS(=O)(=O)N1CCC(C(=O)Oc2ccccc2Cl)CC1	.	.	.	.	.	.
